Whole data set: some 33,000 sequences, median “e-score” near -0.037, cut for the highest 2% near 0.34. Only a selection was taken, and the highest values are over-represented in it overall.

This test deals with T1, GST-Rok (full length) (Bacillus subtilis subsp. subtilis str. …, UniProt O34857 1-191).
T1 sequence: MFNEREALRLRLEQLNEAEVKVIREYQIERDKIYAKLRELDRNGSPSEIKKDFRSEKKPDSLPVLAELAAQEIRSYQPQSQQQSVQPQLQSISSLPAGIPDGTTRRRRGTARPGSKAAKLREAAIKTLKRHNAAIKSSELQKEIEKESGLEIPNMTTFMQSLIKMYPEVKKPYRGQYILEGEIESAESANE
The test is described as follows: protein binding microarray; Rok is a gene silencer of Bacillus subtilis; high values mean tight binding. The note with it: protein: recombinant; tags: GST (pTH5325, pDEST15-Magic modified); dsDNA, one strand shown. Summed up:
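Each has a 25-mer constant primer and a 35-mer variable part from a de Bruijn sequence of order 10, covering every non-palindromic 8-mer at least 32 times (palindromic 16). Preference for each 8-mer is given as a rank-based, unitless enrichment score (E-score). Its range runs from 0.5 (most favored) to −0.5 (most disfavored).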
Regarding GATAGATC, the binding signal was 0.273 E-score.
With AGTACAAG the figure was 0.217 E-score; with GTAGATAC, 0.359 E-score; with AGTTACTA, 0.345 E-score.
With ACTGCCAC the figure was -0.0928 E-score; with ACAGTGTC, 0.114 E-score; with TATGTACA, 0.378 E-score.
With AAATATAC the figure was 0.376 E-score; with ACATCTAC, 0.272 E-score.
AGACGCTG: the binding signal came out at -0.151 E-score.
With GATATGTA the figure was 0.296 E-score; with TAGGTTCA, 0.128 E-score.
For the sequence CTAGCTAA, the binding signal worked out at 0.133 E-score.
The result for CGAGTAGA reads 0.0915 E-score; that for AAAAAGCT, -0.0996 E-score; that for CGGACTCA, -0.0715 E-score.
The result for ATAGGAAG reads 0.0173 E-score.
With ATAATTAG the figure was 0.317 E-score; with TCCGTAGA, 0.118 E-score.
ACTAGCGG: the binding signal was 0.188 E-score.
With GGTAGAGA, the binding signal was 0.0752 E-score.
With GAAGTCCC the figure was -0.124 E-score; with GACATATA, 0.277 E-score; with TACAACTA, 0.368 E-score.
With CACTACTG the figure was -0.0214 E-score; with ACTACTAT, 0.465 E-score; with GAATACTA, 0.295 E-score.
In the case of AGCAGAGA, the binding signal was -0.129 E-score.
With ATTATACC the figure was 0.269 E-score.
GCAAACCA: the binding signal was determined as -0.161 E-score.
The result for ATGCGAGA reads 0.00939 E-score; that for CGTCTAAA, -0.027 E-score; that for AACGTTAG, 0.344 E-score.
With AACGCCTA the figure was -0.101 E-score; with CATAAATA, 0.195 E-score; with ATTATGTA, 0.358 E-score.
With ACTAATTG the figure was 0.184 E-score; with ATGGGCCG, -0.146 E-score.
With AATGTACG, the binding signal worked out at 0.192 E-score.
With GATTGTAC the figure was 0.317 E-score; with ACTCTCCA, -0.0297 E-score; with ATGTAAAT, 0.376 E-score.
Turning to CAATTACA, the binding signal stood at 0.189 E-score.
With AGCAGCAG the figure was -0.124 E-score.
With GCAAAAAC the figure was 0.0325 E-score.
With AGGTCTGG the figure was -0.0443 E-score; with ACTCACTA, 0.177 E-score; with ATGGGCTA, 0.0395 E-score.
ATAAACAA: the binding signal is 0.0341 E-score.
With ACTAACTC the figure was 0.12 E-score; with CCTATCTC, 0.168 E-score; with TAGCTTCA, 0.13 E-score.
The result for GATCGATA reads 0.269 E-score; that for GAAGTTAA, 0.277 E-score.
With AGGAGTCC the figure was -0.0508 E-score; with CATTCTTC, 0.0507 E-score; with AGTAGTAG, 0.349 E-score.
Take ACATAGAC: the binding signal is 0.0568 E-score.
The result for GAGTACCA reads -0.0678 E-score; that for ATTGGTGA, 0.0777 E-score; that for ATAAGTGA, 0.123 E-score.
The result for TGGCCGAA reads -0.123 E-score.
The result for ATAATGTC reads 0.175 E-score; that for CGAGTTAG, 0.0866 E-score.
Turning to AGTAACAT, the binding signal is 0.242 E-score.
With ACCCTGTC the figure was -0.0851 E-score.
Turning to CCGACCAA, the binding signal was -0.12 E-score.
The result for GATACATA reads 0.388 E-score; that for ATTATATA, 0.468 E-score.
With AAGCGACT the figure was 0.0908 E-score; with GTTATTCA, 0.0398 E-score; with ACGGTAGA, 0.365 E-score.
With ACCACTAG the figure was 0.0844 E-score.
With CTACTGAA, the binding signal was 0.0898 E-score.
AATGTAGT: the binding signal amounted to 0.363 E-score.
With ATTGTACG the figure was 0.266 E-score; with GCTACCAC, 0.188 E-score; with ACGAGCTA, -0.107 E-score.
The result for TACAAATA reads 0.375 E-score; that for CACAAATA, 0.35 E-score.
With AATATGCA the figure was 0.304 E-score.
Take AATACACA: the binding signal was found to be 0.234 E-score.
The result for ACGGTCTG reads -0.0535 E-score.
The result for CGGCAACA reads -0.0449 E-score; that for TCATATAA, 0.192 E-score.
The result for AGGCGTGC reads -0.13 E-score.
Turning to TACATACA, the binding signal turned out to be 0.341 E-score.
With GATACAGA the figure was -0.0115 E-score; with CATATATA, 0.38 E-score; with ATACAATG, 0.254 E-score.
With ATATATTA the figure was 0.467 E-score; with ACACTATA, 0.245 E-score.
The result for CTTTAAAG reads 0.0411 E-score; that for AAAACCTA, 0.255 E-score; that for ACCTATGA, 0.118 E-score.
As for GACTAGTA, the binding signal worked out at 0.365 E-score.
The result for AACTAGTA reads 0.471 E-score; that for AGCGTACT, 0.0975 E-score; that for AATAACCT, 0.0317 E-score.
The result for CAGTACGA reads -0.048 E-score; that for AAACCTAA, 0.124 E-score; that for CTAAACGA, -0.072 E-score.
With CGGCGAAG the figure was 0.0313 E-score; with AGCGGGGA, -0.076 E-score.
Take CGGAATTA: the binding signal is 0.239 E-score.
The result for ATATACAT reads 0.302 E-score.
The result for AAGTTGAG reads -0.123 E-score; that for ACCAGAGG, -0.0915 E-score.
As for AGCTATAG, the binding signal is 0.283 E-score.
With GCTAACGA, the binding signal came out at 0.123 E-score.
The result for CTAGCTAC reads 0.198 E-score; that for TCGGTAAA, 0.136 E-score; that for AGAAACTC, 0.158 E-score.
The result for AAATACTG reads 0.327 E-score.
For the sequence TCCTACAA, the binding signal came out at 0.0302 E-score.
Consider CGTAGGTA, for which the binding signal was 0.347 E-score.
The result for AGTAGAAA reads 0.42 E-score; that for AAATAGCT, 0.379 E-score; that for ACACTAGA, 0.197 E-score.
With AAACTAAA the figure was 0.324 E-score; with AGCTGGGG, -0.188 E-score; with TACGAGAA, 0.113 E-score.
With AATTAGTA the figure was 0.416 E-score.
Turning to ATATTAAT, the binding signal was found to be 0.345 E-score.
With ACCTACAA the figure was 0.265 E-score; with CTATAAAA, 0.23 E-score; with CTACATAG, 0.153 E-score.
As to CAATTTAC, the binding signal is 0.288 E-score.
With CTAGTAGA the figure was 0.404 E-score; with ATTTAGTG, 0.166 E-score; with CGAAAGGC, -0.183 E-score.
The result for TTATATAA reads 0.399 E-score; that for TAGCAGCA, 0.0346 E-score.
With CCAAGAAC the figure was -0.19 E-score.
As to ACAAATAA, the binding signal came to 0.333 E-score.
The result for ACTTATAT reads 0.332 E-score; that for CGATCTAA, -0.00615 E-score.
Regarding ATCTATTG, the binding signal is 0.282 E-score.
Consider ATGAGGGC, for which the binding signal is -0.183 E-score.
With ACCTACCG the figure was 0.169 E-score; with CATCTATA, 0.199 E-score; with ATGCTTCG, -0.00471 E-score.
The result for GGTAAAAA reads 0.349 E-score.
With CTAGTAAC the figure was 0.303 E-score; with GTGGTAGA, 0.435 E-score.
For CCAATCTA, the binding signal was 0.283 E-score.
On to AGCGACAG, for which the binding signal is -0.152 E-score.
The result for AAGGAATC reads -0.0168 E-score; that for CGATCTAG, 0.214 E-score.
Regarding CTACATGC, the binding signal is 0.308 E-score.
The result for CCAAACCA reads -0.0489 E-score; that for CGAATATA, 0.321 E-score; that for ACGTATCA, 0.0936 E-score.
The result for CTAGCGAC reads -0.128 E-score; that for ATTAATAC, 0.353 E-score; that for ACATATTA, 0.345 E-score.
For the sequence ATACTAAC, the binding signal worked out at 0.199 E-score.
For the sequence GGAGTTTA, the binding signal was 0.0513 E-score.
With ACGAGTCC the figure was -0.192 E-score.
Consider ACATAGAG, for which the binding signal turned out to be 0.00988 E-score.
The result for ATTAAGAC reads -0.0587 E-score; that for GGTAGAAC, 0.374 E-score.
With GTTCTTAA, the binding signal amounted to 0.122 E-score.
The result for TTGTACAA reads 0.387 E-score.
With GAGATTGA, the binding signal is 0.0297 E-score.
The result for GTAAATTA reads 0.383 E-score; that for GATTGCAA, 0.0926 E-score; that for GAGGTAGA, 0.296 E-score.
Consider ACTAAAAA, for which the binding signal is 0.21 E-score.
As to AACTAGAA, the binding signal is 0.395 E-score.
With CGGTAGAG the figure was 0.0632 E-score; with CAATGATG, 0.161 E-score; with GATCAATA, 0.157 E-score.

Values taken from publication PMC6212790, “How bacterial xenogeneic silencer rok distinguishes foreign from self DNA in its resident genome”.
